13 compounds from PubChem BioAssay (NCI) can be followed below.

Molecules are shown by their SMILES. Compounds without any hit were thinned out: in the full panel of roughly 83,000, 20% have a hit.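 48-hour exposure, single concentration, 96-well plates; percent growth endpoint where 0 means no net growth. Active: below 10.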 Unmarked numbers belong to inactive results. Activity calls are given as the source filed them.

Test systems include NCI-H23 lung; NCI-H226 lung; NCI-H322M lung; HOP-62 NSCLC; NCI-H460 lung; HOP-92 NSCLC; NCI-H522 lung; A549/ATCC NSCLC; 786-0 renal; COLO 205 colon.
Test in all cases: NCI-60 one-dose screen, 48 h (100 = growth as untreated, 0 = no growth, -100 = all killed)
Common to all, as to settings: 10 µM unless noted

For `CCN(CC)c1ccc2c(c1)Oc1nc(N)c(C#N)c(N)c1C2Sc1ccc(OC)cc1` (stereo not given), the growth with NCI-H23 lung was -25.8% (active); with NCI-H226 lung, 5.34% (active); in the test with NCI-H322M lung, 97.6%; in the test on HOP-62 NSCLC, 35.9%; in the test on NCI-H460 lung it was -18.3% (active); in the test on HOP-92 NSCLC, 88.3%. Moreover, the growth in the test with NCI-H522 lung is -61.9% (active); in the test on A549/ATCC NSCLC it was 72.8%; in the test on 786-0 renal it was 0.244% (active); with COLO 205 colon, -60% (active).
As to `O=C1CCC23OC(c4ccccc4N12)C(O)C(O)C3O` (stereo not given), the growth in the test with NCI-H23 lung was 102%; in the test with NCI-H226 lung, 107%; with NCI-H322M lung, 98.6%; with HOP-62 NSCLC it was 104%; with NCI-H460 lung it was 112%; with HOP-92 NSCLC, 113%. Further, the growth with NCI-H522 lung is 81%; with A549/ATCC NSCLC, 94.5%; with 786-0 renal, 98.8%; in the test with COLO 205 colon, 124%.
Consider `CCOC(=O)c1cnn(-c2nc(-c3ccc(F)cc3)c(C#N)c(N3CCOCC3)n2)c1N`, for which the growth with NCI-H23 lung is 103%; in the test with NCI-H226 lung, 92.1%; with NCI-H322M lung, 105%; in the test with HOP-62 NSCLC, 111%; in the test with NCI-H460 lung it was 100%; with HOP-92 NSCLC, 98.7%. Also, the growth with NCI-H522 lung is 90.6%; in the test on A549/ATCC NSCLC it was 93.9%; in the test on 786-0 renal it was 82.5%; with COLO 205 colon, 107%.
Take `CCSc1ccc(C2C(Br)C(=O)N2c2cc(OC)c(OC)c(OC)c2)cc1` (stereo not given): the growth in the test on NCI-H23 lung is 25.2%; with NCI-H226 lung, 50.2%; in the test on NCI-H322M lung it was 50.5%; with HOP-62 NSCLC it was 30%; in the test with NCI-H460 lung it was 10.1%; in the test on HOP-92 NSCLC it was 28.2%. For the same compound, the growth in the test on NCI-H522 lung is 7.68% (active); with A549/ATCC NSCLC, 18.2%; with 786-0 renal, 8.1% (active); with COLO 205 colon it was -38.5% (active).
As to `COc1ccccc1C(=O)/C=C/c1cc2cccc(OC)c2[nH]c1=O`, the growth is -16.4% (active) with NCI-H23 lung; -22.1% (active) with NCI-H226 lung; 8.09% (active) with NCI-H322M lung; -8.85% (active) in the test on HOP-62 NSCLC; -27.5% (active) in the test on NCI-H460 lung; 10.6% in the test with HOP-92 NSCLC. Moreover, the growth in the test on NCI-H522 lung was -72.7% (active); in the test with A549/ATCC NSCLC, 21.4%; with 786-0 renal it was 9.27% (active); in the test with COLO 205 colon it was -49.7% (active).
Take `N#C/C(=C/c1ccc(O)c([N+](=O)[O-])c1)c1nc(-c2ccc([N+](=O)[O-])cc2)cs1`: the growth is 13.6% in the test with NCI-H23 lung; 52% in the test with NCI-H226 lung; 52.8% with NCI-H322M lung; 86.8% in the test on HOP-62 NSCLC; 20.5% in the test on NCI-H460 lung; -8.22% (active) with HOP-92 NSCLC. Further, the growth with NCI-H522 lung is 11.2%; in the test on A549/ATCC NSCLC it was 27.1%; in the test on 786-0 renal it was 51.9%; in the test on COLO 205 colon it was 51.2%.
In the case of `CC(C)Cc1cc(CNC(=O)C2[C@H]3CN(C(=O)c4ccccc4)C[C@@H]23)nn1-c1ccccc1` (stereo not given in full), the growth was 96.3% in the test with NCI-H23 lung; 94.1% in the test with NCI-H226 lung; 95.3% in the test on NCI-H322M lung; 83.4% in the test on HOP-62 NSCLC; 102% in the test with NCI-H460 lung; 115% in the test with HOP-92 NSCLC. The growth in the test with NCI-H522 lung is 49.4%; with A549/ATCC NSCLC, 72.2%; in the test on 786-0 renal it was 99.4%; in the test with COLO 205 colon, 93.1%.
Take `CN(C)CSc1nc2ccccc2s1`: the growth in the test with NCI-H23 lung was 92.9%; in the test with NCI-H226 lung, 95.1%; with NCI-H322M lung it was 94.8%; in the test on HOP-62 NSCLC it was 88%; with NCI-H460 lung, 109%; in the test with HOP-92 NSCLC, 78.7%. Besides, the growth with NCI-H522 lung is 91.5%; in the test on A549/ATCC NSCLC, 101%; in the test on 786-0 renal it was 95.4%; in the test on COLO 205 colon, 91.6%.
Consider `CN(C)c1ccc(-c2ccc3[nH]c(=O)nc(-c4ccc(F)cc4)c3c2)cn1`, for which the growth was 56.2% in the test on NCI-H23 lung; 68.3% with NCI-H226 lung; 68.2% in the test with NCI-H322M lung; 48.2% in the test with HOP-62 NSCLC; 21.6% in the test with NCI-H460 lung; 56.1% in the test on HOP-92 NSCLC. The growth is 14.9% in the test on NCI-H522 lung, 39.6% in the test on A549/ATCC NSCLC, 30.4% in the test on 786-0 renal and 39.6% in the test with COLO 205 colon.
As to `Cc1[nH]c(N=Nc2ccccc2)nc1N=Nc1ccccc1`, the growth in the test on NCI-H23 lung was 36.3%; in the test with NCI-H226 lung, 12.7%; in the test with NCI-H322M lung, 39%; with HOP-62 NSCLC, 36.5%; in the test with NCI-H460 lung it was 16.2%; in the test with HOP-92 NSCLC it was 40.3%. Further, the growth is -17.5% (active) in the test on NCI-H522 lung, 27% with A549/ATCC NSCLC, 6.21% (active) in the test with 786-0 renal and 17.2% with COLO 205 colon.
On to `CCc1n(Cc2ccc3ccccc3c2)c2ccccc2[n+]1Cc1ccc2ccccc2c1`, for which the growth with NCI-H23 lung was 28.8%; in the test on NCI-H226 lung, 64.9%; in the test on NCI-H322M lung it was 90.7%; in the test with HOP-62 NSCLC, 81.3%; in the test on NCI-H460 lung, 53.6%; with HOP-92 NSCLC, 21.8%. Besides, the growth with NCI-H522 lung was 12.1%; in the test on A549/ATCC NSCLC it was 74.2%; in the test with 786-0 renal, 89%; in the test with COLO 205 colon, 25%.
`CN1C(=O)c2cc(Cl)nc3c(NC(=O)c4cccc(Cl)c4)c(Cl)c(NC(=O)c4cccc(Cl)c4)c1c23`: the growth was 18.7% in the test on NCI-H23 lung; 23.6% with NCI-H226 lung; 28.3% with NCI-H322M lung; 17.4% in the test with HOP-62 NSCLC; 2.82% (active) in the test on NCI-H460 lung; -38.4% (active) in the test on HOP-92 NSCLC. The growth with NCI-H522 lung is -54.6% (active); with A549/ATCC NSCLC, 83.8%; with 786-0 renal, 41.6%; with COLO 205 colon, 1.5% (active).
Turning to `C=C1C(=O)O[C@H]2[C@H]1CC/C(COC(=O)NCC(=O)Nc1ccc(OC)c(C(N)=O)c1O)=C\CC[C@@]1(C)O[C@@H]21`, the growth was 95.6% with NCI-H23 lung; 83.3% in the test on NCI-H226 lung; 92.2% in the test with NCI-H322M lung; 85.4% in the test with HOP-62 NSCLC; 97% in the test with NCI-H460 lung; 14.6% with HOP-92 NSCLC. For the same compound, the growth was -25.1% (active) in the test with NCI-H522 lung, 86.3% in the test with A549/ATCC NSCLC, 58.7% in the test on 786-0 renal and 10.8% in the test on COLO 205 colon.
